The values below come from PubChem BioAssay (Tox21).

Experiment [1] can be described thus: qHTS assay to identify small molecule agonists of the peroxisome proliferator-activated receptor delta (PPARd) signaling pathway - cell viability counter screen (AID 743211). Further: on the % scale 0 is the no-effect control and ±100 the full control effect; nearly all actives have a fitted effect of over 55% in size. The essentials: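 Tox21 library compounds, delivered in DMSO, were incubated 17 h with PPARd-bla HEK293H cells; cytotoxicity was taken from CellTiter-Glo luminescence read 30 min after reagent addition.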
For orientation: Quantitative high-throughput screening tests each substance at several concentrations.

In experiment [2] the target is Peroxisome proliferator-activated receptor delta (Homo sapiens) (UniProt Q03181). As to the kind of experiment: qHTS assay to identify small molecule agonists of the peroxisome proliferator-activated receptor delta (PPARd) signaling pathway (AID 743212; calls by dose curve; further: on the % scale 0 is the no-effect control and ±100 the full control effect). The essentials: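 HEK293H PPARd-bla cells; 5 h preincubation 37 C/5% CO2; compound (DMSO) 37 C; LiveBLAzer B/G FRET substrate 2 h RT; fluorescence intensity.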

A short description of experiment [3]: qHTS assay to identify small molecule antagonists of the peroxisome proliferator-activated receptor delta (PPARd) signaling pathway - cell viability counter screen (AID 743213). Further: on the % scale 0 is the no-effect control and ±100 the full control effect; nearly all actives have a fitted effect of over 50% in size. The essentials:
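Viability counter-screen, qHTS format: PPARd-bla HEK293H, L165041 300 nM final, 17 h compound exposure at 37 C, CellTiter-Glo luminescence after 30 min RT.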

Experiment [4] has as its target Peroxisome proliferator-activated receptor delta (Homo sapiens) (UniProt Q03181). Put plainly: qHTS assay to identify small molecule antagonists of the peroxisome proliferator-activated receptor delta (PPARd) signaling pathway (AID 743215; active means well fitted inhibition curve with a large enough effect in the signal ratio in the repeat runs, not every such curve was filed as active; the % refers to the signal ratio;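 further: cells stimulated with agonist L165041 at 300 nM final during compound exposure; series mostly up to about 62 µM; on the % scale 0 is the no-effect control and ±100 the full control effect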). In a few lines:
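PPARd-bla HEK293H cells (UAS-bla reporter) preincubated 5 h, then given compound plus 300 nM final L165041 agonist for 17 h at 37 C. Beta-lactamase activity read by LiveBLAzer B/G FRET substrate fluorescence after 2 h at room temperature.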

For experiment [5], the target named is Bile acid receptor (Homo sapiens) (UniProt Q96RI1). As to the kind of experiment: qHTS assay to identify small molecule antagonists of the farnesoid-X-receptor (FXR) signaling pathway (AID 743217; active means well fitted inhibition curve with a large enough effect in the signal ratio in the repeat runs, not every such curve was filed as active; the % refers to the signal ratio; further: on the % scale 0 is the no-effect control and ±100 the full control effect). In a few lines:
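FXR-UAS-bla HEK 293T cells (beta-lactamase reporter) given compound plus chenodeoxycholic acid (50 uM final), 16 h at 37C. LiveBLAzer B/G FRET substrate added for 2 h at room temperature; fluorescence read.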

The nature of experiment [6]: qHTS assay to identify small molecule agonists of the farnesoid-X-receptor (FXR) signaling pathway - cell viability counter screen (AID 743218). Further: on the % scale 0 is the no-effect control and ±100 the full control effect; nearly all actives have a fitted effect of over 45% in size. In a few lines: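 FXR-UAS-bla HEK 293T cells exposed to compounds for 16 h at 37C. Cytotoxicity read in the same wells by CellTiter-Glo luminescence after 30 min at room temperature, following the beta-lactamase FRET read.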

Experiment [7] deals with Bile acid receptor (Homo sapiens) (UniProt Q96RI1). As to the kind of experiment: qHTS assay to identify small molecule agonists of the farnesoid-X-receptor (FXR) signaling pathway (AID 743220; active means well fitted activation curve with a large enough effect in the signal ratio in the repeat runs, not every such curve was filed as active; the % refers to the signal ratio; further: on the % scale 0 is the no-effect control and ±100 the full control effect). The essentials: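 Beta-lactamase reporter under UAS control in GeneBLAzer FXR HEK 293T cells (5000/well) measured with LiveBLAzer FRET substrate after 2 h at room temperature. Compound exposure lasted 16 h at 37C.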

Experiment [8] is described as follows: qHTS assay to identify small molecule antagonists of the farnesoid-X-receptor (FXR) signaling pathway - cell viability counter screen (AID 743221; active means well fitted cell-killing curve with a large enough effect in the repeat runs, not every such curve was filed as active; further: on the % scale 0 is the no-effect control and ±100 the full control effect; nearly all actives have a fitted effect of over 50% in size). In a few lines: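 Cytotoxicity is taken from ATP luminescence (CellTiter-Glo, 30 min, room temperature) in FXR-bla HEK 293T cells previously incubated 16 h at 37 C with compound and chenodeoxycholic acid at 50 uM final.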

The target in experiment [9] is Vitamin D3 receptor (Homo sapiens) (UniProt P11473). As to the kind of experiment: qHTS assay to identify small molecule agonists of the vitamin D receptor (VDR) signaling pathway (AID 743222; calls by dose curve; further: on the % scale 0 is the no-effect control and ±100 the full control effect). In a few lines:
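VDR-bla cells plated 4 h at 37 C, then exposed to compounds for 16 h at 37 C. Beta-lactamase reporter activity measured by fluorescence after 2 h room-temperature loading with LiveBLAzer B/G FRET substrate.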

For experiment [10] the target is unchanged. Put plainly: qHTS assay to identify small molecule antagonists of the vitamin D receptor (VDR) signaling pathway (AID 743223; active means well fitted inhibition curve with a large enough effect in the signal ratio in the repeat runs, not every such curve was filed as active; the % refers to the signal ratio; further: on the % scale 0 is the no-effect control and ±100 the full control effect). The essentials: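 Quantitative HTS in VDR-bla reporter cells stimulated with 1alpha,25-dihydroxyvitamin D3, 3 nM final. Compound exposure 16 h, 37C, 5% CO2. Read-out: beta-lactamase FRET substrate fluorescence, 2 h RT.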
A short description of experiment [11]: qHTS assay to identify small molecule agonists of the vitamin D receptor (VDR) signaling pathway - cell viability counter screen (AID 743224). Further: series mostly up to about 63 µM; on the % scale 0 is the no-effect control and ±100 the full control effect; nearly all actives have a fitted effect of over 50% in size. The essentials:
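VDR-bla cells, 4 h after plating, exposed to compounds for 16 h at 37C; viability then read in the same wells as CellTiter-Glo luminescence after 30 min at room temperature, following the bla FRET read.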

Experiment [12] in a line: qHTS assay to identify small molecule agonists of the NFkB signaling pathway (AID 1159509; active means well fitted curve in the direction sought with a large enough effect in the signal ratio in the repeat runs, not every such curve was filed as active; the % refers to the signal ratio). The essentials: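 NFkB-bla ME-180 cells carry a beta-lactamase reporter under an NF-kB response element. They were plated overnight, then exposed to compounds for 5 h at 37 C. Read-out is LiveBLAzer FRET after 1.5 hr at room temperature (405 nm excitation; 460/530 nm emission).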

Experiment [13] in a line: qHTS assay to identify small molecule agonists of the NFkB signaling pathway - cell viability counter screen (AID 1159515; calls by dose curve; further: series mostly up to about 61 µM; on the % scale 0 is the no-effect control and ±100 the full control effect; nearly all actives have a fitted effect of over 55% in size). The essentials:
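NFkB-bla ME-180 cells, 2,000/well, plated overnight at 37 C; compound added for 5 hr at 37 C. Viability read in the same wells as the bla reporter, by CellTiter-Glo luminescence after 30 min at room temperature.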

A short description of experiment [14]: qHTS assay to identify small molecule agonists of the endoplasmic reticulum stress response signaling pathway - cell viability counter screen (AID 1159517; calls by dose curve; further: nearly all actives have a fitted effect of over 50% in size; further: potency means the concentration at half of the fitted maximal effect). In a few lines:
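HeLa cells carrying an ESRE-driven beta-lactamase reporter receive compound for 5 hr at 37 C. Cell viability is then gauged with CellTiter-Glo by luminescence, 30 min at room temperature.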

Experiment [15] addresses Nuclear receptor ROR-gamma (Homo sapiens) (UniProt P51449). Put plainly: qHTS assay to identify small molecule antagonists of the retinoid-related orphan receptor gamma (ROR-gamma) signaling pathway (AID 1159521). In a few lines: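 Inducible-expression reporter assay: doxycycline (1 uM final) switched on RORγ in CHO cells bearing a ROR response element-luciferase construct, with test compounds present from 2 h beforehand. Decreased luminescence after 16 h defined antagonist activity.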

Experiment [16] is described as follows: qHTS assay to identify small molecule agonists of the AP-1 signaling pathway - cell viability counter screen (AID 1159525; calls by dose curve; further: nearly all actives have a fitted effect of over 55% in size). The essentials: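 Luminescent ATP readout (Cell Titer Glo, 30 min RT), normalised to DMSO and tetra n-octyl ammonium bromide controls. Cells were ME-180 AP-1-bla in 0.5% dialyzed FBS Opti-MEM, with a 5 h, 37 °C compound exposure.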
Experiment [17] is described as follows: qHTS assay to identify small molecule agonists of the AP-1 signaling pathway (AID 1159526; calls by dose curve; further: on the % scale 0 is the no-effect control and ±100 the full control effect).
A short description of experiment [18]: qHTS assay to identify small molecule antagonists of the vitamin D receptor (VDR) signaling pathway - cell viability counter screen (AID 743225). The essentials: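 Same-well multiplex: following 16 h treatment of HEK 293T cells carrying a UAS-driven beta-lactamase reporter with compound and agonist (3 nM final), and a 2 h FRET substrate step, CellTiter-Glo was added and luminescence read after 30 min.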

Experiment [19] is described as follows: qHTS assay to identify small molecule antagonists of the retinoid-related orphan receptor gamma (ROR-gamma) signaling pathway - cell viability counter screen (AID 1159520). The essentials: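 Cytotoxicity was read from cellular ATP (CellTiter-Glo luminescence) after 16 hr at 37 C with 1 uM doxycycline induction. The inducer was added 2 hr after compound transfer to Tet-on ROR gamma CHO cells.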

Inconclusive results are not listed. Unmarked numbers belong to inactive results. The source made the active and inactive calls. Unless noted, the call rests on the fitted dose curve; in most records, active means well fitted curve in the direction sought with a large enough effect in the repeat runs; inconclusive means weak or mixed curves; inactive means no such curve, though single readings can be large; an effect the other way counts as inactive or inconclusive.

Sequence of Bile acid receptor (Homo sapiens) (Q96RI1 whole entry, looked up): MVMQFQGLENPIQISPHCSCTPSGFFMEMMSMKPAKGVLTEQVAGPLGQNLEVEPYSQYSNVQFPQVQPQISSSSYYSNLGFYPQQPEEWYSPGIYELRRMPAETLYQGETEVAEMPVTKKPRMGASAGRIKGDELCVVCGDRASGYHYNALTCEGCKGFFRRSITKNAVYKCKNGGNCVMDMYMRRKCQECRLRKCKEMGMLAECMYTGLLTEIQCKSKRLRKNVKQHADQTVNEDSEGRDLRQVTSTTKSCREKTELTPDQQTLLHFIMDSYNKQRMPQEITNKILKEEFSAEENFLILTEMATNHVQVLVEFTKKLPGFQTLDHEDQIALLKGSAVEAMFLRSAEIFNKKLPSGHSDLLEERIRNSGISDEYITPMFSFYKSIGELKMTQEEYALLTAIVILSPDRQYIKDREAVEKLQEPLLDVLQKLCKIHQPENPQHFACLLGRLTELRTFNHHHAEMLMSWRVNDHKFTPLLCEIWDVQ
Sequence of Peroxisome proliferator-activated receptor delta (Homo sapiens) (Q03181 whole entry, looked up): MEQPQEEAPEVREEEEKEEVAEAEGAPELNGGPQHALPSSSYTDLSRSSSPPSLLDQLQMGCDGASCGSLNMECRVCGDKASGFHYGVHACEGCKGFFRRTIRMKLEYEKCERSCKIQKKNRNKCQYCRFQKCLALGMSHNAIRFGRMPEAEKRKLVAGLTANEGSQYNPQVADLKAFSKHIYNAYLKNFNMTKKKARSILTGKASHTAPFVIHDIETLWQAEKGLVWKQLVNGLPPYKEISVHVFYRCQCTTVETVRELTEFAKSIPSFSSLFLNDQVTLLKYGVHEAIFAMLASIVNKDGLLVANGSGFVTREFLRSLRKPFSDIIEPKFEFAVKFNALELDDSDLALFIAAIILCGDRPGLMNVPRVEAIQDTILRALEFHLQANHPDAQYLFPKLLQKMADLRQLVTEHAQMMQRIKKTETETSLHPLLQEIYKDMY
Sequence of Vitamin D3 receptor (Homo sapiens) (P11473 whole entry, looked up): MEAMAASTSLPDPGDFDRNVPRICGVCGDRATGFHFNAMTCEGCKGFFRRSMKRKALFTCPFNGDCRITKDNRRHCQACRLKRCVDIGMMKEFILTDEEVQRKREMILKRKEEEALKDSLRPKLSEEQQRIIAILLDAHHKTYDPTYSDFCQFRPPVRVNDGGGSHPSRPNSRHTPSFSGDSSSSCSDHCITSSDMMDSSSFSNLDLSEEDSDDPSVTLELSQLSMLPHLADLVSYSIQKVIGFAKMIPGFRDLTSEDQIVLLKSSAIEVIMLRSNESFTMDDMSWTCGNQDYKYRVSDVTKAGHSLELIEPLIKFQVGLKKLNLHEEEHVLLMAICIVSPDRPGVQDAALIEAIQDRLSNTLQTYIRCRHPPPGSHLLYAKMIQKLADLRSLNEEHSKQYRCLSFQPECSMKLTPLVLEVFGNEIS

Turning to `CCC(=O)OCc1ccc(OC)cc1`, the Potency result in [1], in experiment [3], in [4], in experiment [6], in [7] and in [8] was “inactive” in each case. For the same molecule, the Potency result in experiment [11], in [13], in experiment [14], in experiment [15] and in [16] was “inactive” each time. Besides, the result in experiment [2], in experiment [5], in experiment [9], in experiment [10], in [12] and in experiment [17] was inactive.
For `Cc1ccc(NC(=O)N(C)C)cc1NC(=O)N(C)C`, the Potency entry in [1], in [3], in experiment [4], in experiment [6], in experiment [7] and in experiment [11] was “inactive” throughout. Also, the Potency entry in [18], in experiment [13], in experiment [14], in [19] and in [16] was “inactive” each time. Further, the molecule was classed as inactive in experiment [2], in experiment [5], in experiment [9], in [10], in experiment [12] and in experiment [17].
Consider `CCCCCCCCCCCCCCN(C)C`, for which the Potency entry in experiment [1], in experiment [3], in experiment [6], in experiment [8], in experiment [18] and in [13] was “inactive” each time. Also, in [14], the Potency result is “inactive”. Moreover, the call in experiment [9], in experiment [10] and in experiment [12] was inactive. Also, in experiment [19], the activity, negative = cytotoxicity is 0.214% [at 19 µM]. Further, the activity change, negative = inhibition in experiment [15] was -1.54% [at 19 µM]. Further, the viability change, negative = cytotoxic in [16] was 1.48% [at 15.8 µM]. Besides, the activation in [17] is -14.8% [at 15.8 µM].
Regarding `CCCCCCCCCCCCCCCCCC(=O)OCC(CC)CCCC` (stereo not drawn), the Potency entry in experiment [1], in experiment [3], in experiment [8], in [11], in experiment [13] and in experiment [14] was “inactive” in each case. The Potency entry in experiment [19], in experiment [15] and in experiment [16] was “inactive” each time. In addition, the molecule was called inactive in [9], in experiment [10], in experiment [12] and in experiment [17].
`CC(=O)c1ccc[nH]1`: the Potency entry in [1], in experiment [3], in experiment [4], in experiment [7], in experiment [8] and in experiment [11] was “inactive” throughout. In addition, the Potency result in experiment [18], in experiment [13], in [14], in experiment [15] and in [16] was “inactive” in each case. The molecule was called inactive in experiment [2], in [5], in experiment [12] and in [17].
With `O=C(O)CCCc1c[nH]c2ccccc12`, the Potency entry in experiment [1], in experiment [4], in [6], in experiment [7], in experiment [11] and in [18] was “inactive” in each case. In addition, the Potency entry in experiment [13], in experiment [14], in experiment [19], in experiment [15] and in experiment [16] was “inactive” in each case. Further, the result in [5], in experiment [12] and in [17] was inactive.
As to `CC1=CC[C@@H]2C[C@H]1C2(C)C`, the activity change, negative = cytotoxicity in [1] is -15.6% [at 13.2 µM]; in [14], 30.1% [at 15.1 µM]. The viability change, negative = cytotoxic in [3] is -2.53% [at 13.7 µM]; in experiment [6], 17.4% [at 13.2 µM]; in [18] it was -2.02% [at 15.1 µM]; in experiment [16], 0.876% [at 15.8 µM]. For the same molecule, the activation in experiment [9] is -15.3% [at 13.4 µM]; in [12], -0.527% [at 15.1 µM]; in experiment [17] it was 4.37% [at 15.8 µM]. Besides, the activity, negative = cytotoxic in [13] was 15.3% [at 15.1 µM]. The activity, negative = cytotoxicity in [19] is 2.52% [at 19 µM]. Also, the activity change, negative = inhibition in experiment [15] is -7.14% [at 19 µM].
Regarding `COC1CCC=CO1` (stereo not drawn), the Potency result in [1], in [3], in experiment [4], in [6], in [8] and in experiment [18] was “inactive” throughout. For the same molecule, the Potency result in experiment [13], in experiment [15] and in experiment [16] was “inactive” in each case. The call in [2], in experiment [12] and in experiment [17] was inactive. In experiment [14], the Potency was 55.3 µM (active).
As to `CCCCC(CC)COS(=O)(=O)O` (stereo not drawn), the Potency entry in [3], in experiment [4], in [6], in experiment [8], in experiment [18] and in [13] was “inactive” each time. The Potency entry in [14], in experiment [15] and in experiment [16] was “inactive” throughout. In addition, the result in experiment [5], in [9], in experiment [12] and in experiment [17] was inactive.
